Experimental data published in the supplement of paper PMC3334620.
The full ranking holds about 33,000 sequences; the median of “E-score (-0.5 to 0.5)” is about -0.0059, and the highest 2% start at about 0.26. Many of the other results were omitted from the sample, so the highest values are more common in it than they were.

These sequences were tested against T1, Cin5 (UniProt P40917) (assay: PBM E-score (8-mer binding enrichment) (E-score (-0.5 to 0.5)); higher = stronger / more preferred TF binding). Settings: protein concentration: 100 nM; construct: GST-full length.
T1 sequence: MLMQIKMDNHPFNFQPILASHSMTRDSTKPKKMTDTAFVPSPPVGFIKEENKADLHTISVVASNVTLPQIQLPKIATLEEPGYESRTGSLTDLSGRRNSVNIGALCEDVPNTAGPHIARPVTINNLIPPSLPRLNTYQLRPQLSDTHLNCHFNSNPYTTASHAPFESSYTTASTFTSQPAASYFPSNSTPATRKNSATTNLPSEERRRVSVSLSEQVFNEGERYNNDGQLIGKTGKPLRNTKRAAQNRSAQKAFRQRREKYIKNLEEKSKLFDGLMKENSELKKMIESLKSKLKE
Protocol: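 Universal 'all 10-mer' protein binding microarrays (Agilent AMADID 015681) probed with GST-tagged S. cerevisiae TFs (full-length or DBD) made by in vitro transcription/translation (PURExpress), about 100-200 nM. Bound TF was detected with fluorescent anti-GST. Each ungapped 8-mer (which stands for itself and its reverse complement) is scored by the PBM enrichment score (E-score), a modified Wilcoxon-Mann-Whitney statistic from -0.5 to +0.5, computed with the Universal PBM Analysis Suite. Scale: above 0.35 generally sequence-specific binding.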

Row | Sequence | PBM E-score
1 | AATGGGGA | 0.0144
2 | ACGCCTTG | -0.0542
3 | GTTACCTA | 0.131
4 | TAATCAAA | 0.329
5 | CCATTGAG | 0.00119
6 | GGAAGCGA | 0.0828
7 | AAATTATA | 0.262
8 | GTATATTA | 0.219
9 | CAAGCTGA | 0.233
10 | GGATGCAA | -0.0522
11 | ACATAAGA | 0.3
12 | CATACTGA | 0.155
13 | AACCCAGA | -0.0895
14 | CACCCGGC | -0.351
15 | CAGAGCAC | -0.123
16 | TGCCCTAA | -0.0446
17 | TCATTACA | 0.164
18 | TTAAATAA | 0.313
19 | CCCTGTTC | -0.265
20 | ATTATAAT | 0.265
21 | AATACAAA | 0.342
22 | GTCTATTA | 0.0891
23 | GTTGTCTA | 0.114
24 | CTGCTGAC | 0.26
25 | AAACAATT | 0.154

Row | Sequence | PBM E-score
26 | CTAAGCAA | 0.076
27 | GAAATATC | 0.111
28 | CATCCCAA | 0.0478
29 | ATTATCAA | 0.274
30 | ATTCTTCG | 0.138
31 | AATATAGA | 0.186
32 | GGTATTAC | 0.271
33 | AAGATGGA | 0.109
34 | ACCGCGAC | -0.104
35 | TAATATTA | 0.368
36 | ATTAGGTA | 0.271
37 | GTGACACA | 0.096
38 | AATTACGG | 0.141
39 | CACGAAGA | 0.132
40 | AACTATAG | 0.051
41 | CTTACCAA | 0.286
42 | AACCCCCC | -0.468
43 | GGTAATAC | 0.168
44 | CAACCGCC | -0.126
45 | CAAATGGA | -0.0888
46 | AGACAGAC | 0.192
47 | CGTGAGTA | 0.0731
48 | TGACTTAA | 0.268
49 | ATGATAAG | 0.204
50 | ATCAATTG | 0.232

Row | Sequence | PBM E-score
51 | AGGGATTA | 0.0341
52 | ATAATACC | 0.258
53 | ATTCCGCC | 0.215
54 | CATAAATG | -0.125
55 | GCGTATTA | 0.0794
56 | ATAGACGC | 0.122
57 | TCATATAA | 0.197
58 | AAATGATC | 0.00639
59 | CCCTCAGG | -0.164
60 | CATTAGTC | 0.0189
61 | CGGTACTC | -0.161
62 | ATAAGCGA | 0.267
63 | AGGAATAG | 0.0234
64 | CAATTGGC | 0.165
65 | ATACAAAA | 0.28
66 | CTCATTAA | 0.175
67 | GCAAGCAA | 0.00274
68 | CCGAATTA | 0.0794
69 | ATTATTCG | 0.288
70 | CGTTCAAC | 0.0923
71 | GCCAAGGA | -0.199
72 | TATATCAA | 0.196
73 | TAAATATA | 0.261
74 | GTCTAGCA | -0.0616
75 | AGTATAAG | 0.239

Row | Sequence | PBM E-score
76 | CTACGTAA | 0.24
77 | TACCACCA | -0.0388
78 | AAACCGCC | 0.0261
79 | ATTACGCA | 0.25
80 | CAGTATTA | 0.294
81 | AACATTAT | 0.261
82 | ATTCCGCA | -0.0146
83 | CAACTATC | 0.0334
84 | CCGTAAGC | 0.332
85 | CGTACATA | 0.191
86 | ACCAACGC | -0.0288
87 | ATCCTTCC | -0.2
88 | ATTTGTTA | 0.179
89 | GAATCAAA | 0.142
90 | CGTAAGGC | -0.0166
91 | TCGATTAA | 0.267
92 | CTGCCCAC | -0.151
93 | GCTTACGA | 0.414
94 | GATGAGTA | 0.152
95 | ATTACAGA | 0.0804
96 | AATATAAG | 0.276
97 | AGGTTCTC | -0.153
98 | CATTTTAA | 0.0885
99 | GATCTAAA | 0.0626
100 | CGCGCTGA | 0.104

Row | Sequence | PBM E-score
101 | AGAAACCA | 0.123
102 | ACTGCCCC | -0.125
103 | GGTGGGAC | -0.313
104 | GAAGATTC | 0.0827
105 | GCTCTTAA | -0.0595
106 | ACAGGCTA | -0.0671
107 | CAAGGAGG | 0.00169
108 | GATAATCA | 0.159
109 | CCCAGTAA | 0.0641
110 | AAAAGCTG | -0.148
111 | GTATAATA | 0.253
112 | CAATACAA | 0.308
113 | GAGATCTC | -0.0335
114 | CCTGCGTA | -0.115
115 | AAATAGAT | 0.297
116 | ATCATTTC | 0.264
117 | AGCAAGCT | -0.156
118 | AAGTCAGA | 0.0006
119 | GCATTACA | 0.167
120 | AGAGAGCC | -0.283
121 | GTTACGAA | 0.16
122 | TAGATCCA | -0.00386
123 | AATTTAGT | 0.284
124 | CGATCGCC | 0.0437
125 | AAGCTTAA | 0.164

Row | Sequence | PBM E-score
126 | AATATAGG | 0.317
127 | TACGCCCA | 0.0142
128 | CAGTATGC | 0.0107
129 | AAATGATG | 0.207
130 | GCATCATA | 0.0947
131 | AGCCTTAG | -0.197
132 | CTATACTA | 0.198
133 | AAACAATA | 0.287
134 | GCGACCGA | 0.0144
135 | GGCAACTA | 0.0726
136 | CAAAAAGG | -0.138
137 | CAATCTCG | 0.0199
138 | GCCGCTAC | -0.0553
139 | CGAGAGCC | -0.163
140 | CGAATTAC | 0.0723
141 | GCAGCACA | 0.00715
142 | AGGGGTGC | -0.088
143 | CTCTAAAA | -0.125
144 | GCCACATA | 0.064
145 | GACTCGTA | -0.2
146 | TCGTGGAA | 0.263
147 | CAATTCCA | 0.0576
148 | AATTCCAA | 0.0946
149 | ATCACGTC | 0.186
150 | CCAGTCCG | -0.296

Row | Sequence | PBM E-score
151 | AAACCAAT | 0.188
152 | ATAATAAA | 0.24
153 | CTTTGTTC | 0.0999
154 | CCAGCAAG | -0.182
155 | ACAGTTGG | 0.016
156 | AGGCTTAC | 0.258
157 | ATACTACA | 0.285
158 | CCTTAGGA | 0.0118
159 | GAGTCGAC | 0.063
160 | ACAATCCA | 0.209
161 | AAATGGAA | 0.0906
162 | ATTACAGG | 0.244
163 | AAATGAGA | 0.128
164 | AATACAAT | 0.154
165 | GCAGGAGC | -0.285
166 | CTAAATCA | 0.00062
167 | ACAATCAG | 0.134
168 | CCTTCGTC | -0.106
169 | ATTACTAG | 0.105
170 | CTTAGCTC | -0.106
171 | AATATTAC | 0.294
172 | CAACAATA | 0.155
173 | TGACTCCA | -0.17
174 | AGGAGACC | -0.201
